In the library only some 2.5% were active in any assay of this set; here they are far more common.
Env fusion inh: inhibitors of HIV Env-mediated cell fusion | HeLa-JRFL Env/CEM21 cell fusion, luciferase | inhibition, % at 12.3 µM | hit rate 1.1% among 360,000;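 active = mean replicate inhibition score of at least 50 and every replicate individually at or above 50; inconclusive = only one of the two criteria met; inactive = mean below 50 and not all replicates reaching 50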;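 also: 0% = plate neutral controls and 100% = maraviroc near 300 nM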
CFTR F508del cor: CFTR F508del correction in bronchial cells; CFBE cells, YFP halide quenching; stimulated with forskolin plus potentiator P3; % fluorescence drop versus neutral controls; activity (quench increase), % at 7.58 µM; hit rate 0.36% among 350,000;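 active = mean added fluorescence quench of at least 8% versus neutral control, with both replicates also reaching 8%; inconclusive = only one of the mean or replicate conditions met; inactive = mean below 8% and not both replicates reaching 8%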;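 also: cells transiently co-express mutant CFTR-F508del with the halide-sensitive YFP; corrector assay measuring rescue of mutant channel to the surface after 24 h compound exposure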
PAX8 inh HTS: inhibitors of PAX8 transcriptional activity in RMG-I cells. hit rate 1.2% among 360,000. inhibition, % at 12.6 µM. RMG-I TPO-luciferase reporter, SteadyGlo, 24 h;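 active = mean replicate inhibition at least 60% with every replicate also reaching 60%; inconclusive = only one of the two criteria is met; inactive = mean below 60% and not all replicates reaching 60%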;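 also: luciferase light reporting Pax8 driven TPO promoter activity; plate controls were median of neutral control wells for no effect and mitoxantrone controls for full effect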
EWS-Fli block: inhibitors of EWS/Fli oncoprotein transcriptional activity; A673 NR0B1-luciferase reporter, viability-normalised; inhibition, % at 12.6 µM; hit rate 0.67% among 350,000; AID 651661;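 active = mean inhibition of at least 50% after viability correction, with every replicate also passing that limit; inconclusive = mean reaches 50% but only one of two replicates passes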;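 also: firefly luciferase signal divided by Alamar Blue viability fluorescence both relative to DMSO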
GAA850 FXN act: increases GAA850 frataxin promoter reporter activity; HEK293 lucGAA850 FXN promoter luciferase reporter, 24 h; percent of 10 µM SAHA response; activation, % at 6 µM; hit rate 0.56% among 360,000;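 active = activation above the average of all compounds screened plus 3 SD, cutoff fixed separately per campaign, cut at about 7.5% in these data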;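 also: 0% = DMSO wells and 100% = 10 µM SAHA wells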
Numbers without * were called inactive; ? = inconclusive; nt = no result given; [ ] = dose if it differs, or a comment.

SMILES	Env fusion inh	CFTR F508del cor	PAX8 inh HTS	EWS-Fli block	GAA850 FXN act
C[C@H](CO)N1C[C@H](C)[C@H](CN(C)C(=O)Nc2ccc(C(F)(F)F)cc2)Oc2ccc(NS(=O)(=O)c3ccc(F)cc3)cc2C1=O	-1[16.7 µM]	-1	-17	-15	nt
COc1ccccc1S(=O)(=O)N1C[C@@H]2N[C@H](C1)C2c1ccc(-c2ccccc2)cc1 (some centres undefined)	nt	4	1	0	nt
O=C(N=Nc1c(O)[nH]c2ccc(Br)cc12)c1ccccc1-n1cccc1	nt	13*	nt	45	1
CC(=O)NCCc1cnc[nH]1	nt	-2	nt	-4	10*
CCN(CC(O)CON=C1c2ccccc2-c2ccccc21)S(=O)(=O)c1ccc(Cl)cc1 (centres undefined)	77*	nt	35	nt	3
O=S1(=O)c2ccc(Br)cc2N2CCC[C@H]2CN1Cc1ccccc1	18	9.5*	11	48	-6
CCCC(=O)NC(c1ccc(C(C)C)cc1)c1ccc2cccnc2c1O (centres undefined)	-276	12*	95*	45	-8
CCC(=O)Nc1ccc2c(c1)OC[C@@H](C)N(Cc1ccccn1)C[C@H](C)[C@H](OC)CN(C)C2=O	nt	-2	-3	7	nt
C[C@H]1CN([C@@H](C)CO)C(=O)c2c(c3ccccc3n2C)-c2ccccc2CO[C@H]1CN(C)C(=O)Cc1ccccc1	57*[16.7 µM]	-1	11	2	nt
C[C@H](CO)N1C[C@H](C)[C@@H](CN(C)Cc2ccccc2)OCCCC[C@H](C)Oc2ccc(NC(=O)Nc3ccc(C(F)(F)F)cc3)cc2C1=O	9[16.7 µM]	5	95*	10	nt
COc1ccc(NC(=O)c2ccc(CN3CCN(c4ccccc4)CC3)cc2)cc1	nt	nt	nt	nt	-4
c1ccc(CCn2nnc3ccccc32)cc1	-19	1	-127	-76	6
CCOc1ccc(NC(=O)CCc2c(C)noc2C)cc1OC	nt	0	-21	-5	2
C/C=C/c1ccc2c(c1)O[C@@H](CN(C)C(=O)Cc1cccnc1)[C@H](C)CN([C@@H](C)CO)S2(=O)=O	-18[16.7 µM]	6	-21	4	nt
CCCNC(=O)c1nnsc1S(=O)(=O)c1ccc(Cl)cc1	-15	-8	112*	13	-14
CC(=O)C1=C(C)N(Cc2ccc(Cl)cc2)C(=S)NC1c1cccc(Br)c1 (centres undefined)	70*	-2	3	17	nt
CS(=O)(=O)Nc1ccc2c(c1)[C@H]1C[C@H](CC(=O)N3CCOCC3)O[C@@H](CO)[C@H]1O2	nt	-4	nt	3	nt
CC(C)c1ccc(/C=C2\SC(=S)N(CCC(=O)N3CCCCC3CCO)C2=O)cc1 (centres undefined)	56*	-3	38	nt	-13
CC(NC(=O)Cc1cccs1)C(c1cccs1)N1CCN(c2ccccc2)CC1 (centres undefined)	nt	nt	nt	nt	-2
O=C(Nc1ccccc1)N1CCCCN2[C@H](C1)[C@@H](c1ccc(C#Cc3ccccc3)cc1)[C@@H]2CO	nt	2	99*	4	nt
Cc1cc(OCc2cc(C(=O)N3CCN(CC4CC4)CC3)no2)cc(C)c1Cl	2	3	-5	-15	-1
COCCOC(=O)N1C(=O)[C@@]2(c3cc(C#Cc4ccc(OC)cc4)ccc31)[C@H](C(=O)N1CCc3cc(OC)c(OC)cc3C1)[C@H]1C(=O)O[C@H](c3ccccc3)[C@H](c3ccccc3)N1[C@@H]2c1ccc(OCCO)cc1	-12[16.7 µM]	-3	nt	-8	nt
O=[N+]([O-])c1ccc2c(c1N1CCCCC1)=NC1(CCCCC1)[N+]=2[O-]	5	-5	20	-7	1
O=C1CN(Cc2ccc(F)cc2)C[C@@H]2[C@@H](c3ccc(Br)cc3)[C@H](CO)N12	nt	3	1	-15	nt
Cc1ccc(-c2ccc(C3[C@@H]4CN(S(=O)(=O)c5ccc(C)cc5)C[C@H]3N4)cc2)cc1 (some centres undefined)	nt	-5	73*	8	nt
SMILES	Env fusion inh	CFTR F508del cor	PAX8 inh HTS	EWS-Fli block	GAA850 FXN act
O=C(C[C@H]1C[C@@H]2c3cc(NS(=O)(=O)c4ccc(F)cc4)ccc3O[C@@H]2[C@H](CO)O1)NCc1ccc(Cl)cc1	86*[16.7 µM]	-2	-13	-5	nt
CC(=O)Nc1ccc2c(c1)C(N1CC3CCC(CC3)C1)c1ccccc1-2 (centres undefined)	67*	-1	1	-5	-1
C[C@@H]1CN([C@@H](C)CO)C(=O)Cc2cc(NS(=O)(=O)c3ccccc3)ccc2O[C@@H]1CN(C)Cc1ccc(C(F)(F)F)cc1	nt	0	-2	nt	nt
CCn1c2ccccc2c2cc(Nc3cc(C)nc4ncnn34)ccc21	-64	0	96*	64*	-2
COc1ccccc1S(=O)(=O)N1CC[C@@H]2[C@@H](CO)N(C)c3ccc(-c4ccc(F)cc4)cc3[C@@H]21	nt	12*	30	35	nt
CCS(=O)(=O)N1Cc2cc(C(=O)NCC3CC3)nc(-c3cccc(-c4cccnc4)c3)c2[C@H]1CCO	nt	2	18	2	nt
C[C@@H]1CN([C@H](C)CO)C(=O)c2cc(NS(=O)(=O)c3ccc(Cl)cc3)ccc2O[C@@H](C)CCCCO[C@@H]1CN(C)Cc1ccc(Cl)c(Cl)c1	18[16.7 µM]	2	98*	15	nt
CCCCNc1cccc2c1S(=O)(=O)N(CCCC)CC(COCc1ccccc1)O2 (centres undefined)	61*	-1	5	6	0
COc1ccc(OC)c(COC(=O)c2cc([N+](=O)[O-])ccc2N2CCOCC2)c1	48	6	25	65*	-3
COc1ccc(C)cc1N1C(=N)/C(=C2/Nc3ccccc3S2)C(c2ccccc2)C1=O (centres undefined)	-20	nt	13	66*	4
Cn1c2ccccc2c(=O)c2cc(C#CC3(O)CCCCC3)ccc21	-65	-1	33	68*	-5
Cc1ccc(S(=O)(=O)Nc2ccc3c(c2)nc(CCN2CCCC2)n3C)cc1	-5	0	94*	1	4
C/C=C/c1ccc([C@@H]2[C@@H](CO)N3C(=O)CN(Cc4ccccc4)C[C@H]23)cc1	nt	-2	8	17	nt
O=C(N/N=C/c1ccc(O)c(O)c1)c1cccc(S(=O)(=O)N2CCCCC2)c1	15	-2	13	4	0
COc1cccc(NC(=O)N2CC(=O)N3[C@H](CO)[C@H](c4ccc(C5=CCCC5)cc4)[C@@H]3C2)c1	nt	1	-7	-10	nt
COc1cc(-c2cc(NC=O)c3ncc(-c4ccc(F)cc4)n3c2)cc(OC)c1OC	-7	1	18	15	2
C[C@H](NC(=O)c1nc[nH]c1C(=O)N[C@@H](CCCCNC(=O)OC(C)(C)C)C(=O)OC(C)(C)C)C(=O)OCc1ccccc1	8	-1	-11	2	-1
CO[C@@H]1CN(C)C(=O)c2ccc(NC(C)=O)cc2OC[C@@H](C)N(C(=O)CN(C)C)C[C@H]1C	-18[16.7 µM]	2	-16	10	nt
COc1ccc(S(=O)(=O)N(C)C[C@H]2OCCCC[C@@H](C)Oc3ccc(NS(=O)(=O)c4ccc(Cl)cc4)cc3C(=O)N([C@H](C)CO)C[C@H]2C)cc1	nt	-1	33	16	nt
C[C@@H]1CN([C@@H](C)CO)C(=O)Cc2cc(NC(=O)NC3CCCCC3)ccc2O[C@H]1CN(C)Cc1ccc(C(=O)O)cc1	nt	0	-9	-5	nt
CCOC(=O)Nc1cc2c(c(N)n1)N=C(c1ccccc1)CN2	-8	12*	-16	0	1
CCCNC(=O)N1[C@H](CO)[C@H](c2ccccc2)[C@@H]1CNC(=O)c1ccc(F)cc1	nt	-2	-14	5	nt
CC(C)c1cn(CC[C@H]2CC[C@@H](NS(=O)(=O)Cc3ccccc3)[C@@H](CO)O2)nn1	-4[16.7 µM]	-3	1	3	nt
CC(=O)Nc1cccc(-c2ccnc3c2CC(C)(C(=O)Nc2ccc4c(c2)OCO4)O3)c1 (centres undefined)	-19	10*	-5	49	0
COc1cccc(NC(=O)C(NCCc2ccc(S(N)(=O)=O)cc2)c2ccccc2)c1 (centres undefined)	5	4	74*	11	-1

Screening data as filed in PubChem BioAssay.
